{"source": "paper PMC11024108", "experiment_in_all_cases": "cross-link between two proteins; cross-linking mass spectrometry", "key": {"Gamma-enolase": {"biological_target": "Gamma-enolase (UniProt P17183)", "sequence (P17183 whole entry)": "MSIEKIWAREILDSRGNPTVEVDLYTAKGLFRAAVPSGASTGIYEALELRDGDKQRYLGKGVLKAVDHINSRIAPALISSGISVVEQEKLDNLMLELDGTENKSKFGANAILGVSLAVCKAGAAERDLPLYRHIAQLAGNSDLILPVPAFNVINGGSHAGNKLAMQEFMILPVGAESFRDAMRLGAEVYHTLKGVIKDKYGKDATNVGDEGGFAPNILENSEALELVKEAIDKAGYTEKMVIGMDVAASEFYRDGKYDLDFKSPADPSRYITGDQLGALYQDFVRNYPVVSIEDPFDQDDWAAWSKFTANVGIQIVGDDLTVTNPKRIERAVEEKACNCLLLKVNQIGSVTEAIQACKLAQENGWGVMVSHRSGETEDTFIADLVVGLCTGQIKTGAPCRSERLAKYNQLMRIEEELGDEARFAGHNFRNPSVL"}, "[1]": {"biological_target": "Gamma-soluble NSF attachment protein (UniProt Q9CWZ7)", "sequence (Q9CWZ7 whole entry)": "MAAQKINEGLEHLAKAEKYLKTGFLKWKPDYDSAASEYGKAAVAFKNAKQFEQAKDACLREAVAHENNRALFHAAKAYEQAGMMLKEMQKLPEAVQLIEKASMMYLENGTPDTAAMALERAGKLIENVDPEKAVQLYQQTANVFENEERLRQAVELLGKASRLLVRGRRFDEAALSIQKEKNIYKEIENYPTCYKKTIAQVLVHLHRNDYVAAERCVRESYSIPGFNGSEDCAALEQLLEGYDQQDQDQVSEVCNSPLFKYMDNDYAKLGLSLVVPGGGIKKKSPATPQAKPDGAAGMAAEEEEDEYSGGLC"}, "Glutamate receptor 2": {"biological_target": "Glutamate receptor 2 (UniProt P23819)"}, "[2]": {"biological_target": "Glyceraldehyde-3-phosphate dehydrogenase (UniProt P16858)"}, "[3]": {"biological_target": "Guanine nucleotide-binding protein G(I)/G(S)/G(O) subunit gamma-5 (UniProt P63218)", "sequence (P63218 whole entry)": "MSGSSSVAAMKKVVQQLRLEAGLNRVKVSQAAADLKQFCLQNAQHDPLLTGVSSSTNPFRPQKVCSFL"}, "[4]": {"biological_target": "Guanine nucleotide-binding protein G(I)/G(S)/G(T) subunit beta-1 (UniProt P62874)", "sequence (P62874 whole entry)": "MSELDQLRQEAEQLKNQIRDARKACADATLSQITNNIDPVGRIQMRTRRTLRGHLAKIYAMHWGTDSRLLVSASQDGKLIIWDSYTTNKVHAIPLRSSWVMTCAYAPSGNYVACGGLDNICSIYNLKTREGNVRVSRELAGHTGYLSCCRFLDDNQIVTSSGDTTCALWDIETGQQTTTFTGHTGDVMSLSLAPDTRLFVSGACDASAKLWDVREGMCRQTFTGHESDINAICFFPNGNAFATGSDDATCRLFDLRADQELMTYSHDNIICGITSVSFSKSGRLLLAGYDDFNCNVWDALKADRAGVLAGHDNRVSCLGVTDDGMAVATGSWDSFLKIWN"}, "[5]": {"biological_target": "Guanine nucleotide-binding protein subunit beta-4 (UniProt Q9HAV0)", "sequence (Q9HAV0 whole entry)": "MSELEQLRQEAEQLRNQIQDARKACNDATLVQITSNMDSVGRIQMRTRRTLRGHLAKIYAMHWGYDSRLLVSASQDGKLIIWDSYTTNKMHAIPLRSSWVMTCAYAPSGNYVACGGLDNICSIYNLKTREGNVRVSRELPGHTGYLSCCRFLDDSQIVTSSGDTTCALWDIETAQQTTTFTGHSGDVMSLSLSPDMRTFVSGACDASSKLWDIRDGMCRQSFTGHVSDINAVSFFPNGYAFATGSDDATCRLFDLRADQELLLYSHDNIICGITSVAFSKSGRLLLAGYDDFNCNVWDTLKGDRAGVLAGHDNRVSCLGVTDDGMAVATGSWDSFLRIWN"}, "[6]": {"biological_target": "Heat shock cognate 71 kDa protein (UniProt P11142)", "sequence (P11142 whole entry)": "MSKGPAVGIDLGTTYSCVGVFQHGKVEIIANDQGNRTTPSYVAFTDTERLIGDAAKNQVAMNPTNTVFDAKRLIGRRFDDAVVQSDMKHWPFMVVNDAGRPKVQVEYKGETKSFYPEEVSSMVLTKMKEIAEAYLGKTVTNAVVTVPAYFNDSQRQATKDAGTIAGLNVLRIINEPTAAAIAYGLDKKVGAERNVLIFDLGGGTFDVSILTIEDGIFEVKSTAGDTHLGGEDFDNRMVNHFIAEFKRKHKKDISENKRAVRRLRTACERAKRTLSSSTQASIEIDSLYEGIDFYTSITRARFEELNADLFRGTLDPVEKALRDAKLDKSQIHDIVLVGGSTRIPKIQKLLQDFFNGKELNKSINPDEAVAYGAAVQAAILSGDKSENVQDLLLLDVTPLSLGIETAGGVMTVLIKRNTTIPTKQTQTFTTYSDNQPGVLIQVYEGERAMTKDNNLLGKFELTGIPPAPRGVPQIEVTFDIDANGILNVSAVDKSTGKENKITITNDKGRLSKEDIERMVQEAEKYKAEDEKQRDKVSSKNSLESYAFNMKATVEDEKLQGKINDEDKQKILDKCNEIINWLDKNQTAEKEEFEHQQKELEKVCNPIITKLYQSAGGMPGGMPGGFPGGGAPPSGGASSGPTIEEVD"}, "[7]": {"biological_target": "Heat shock cognate 71 kDa protein (UniProt P63017)", "sequence (P63017 whole entry)": "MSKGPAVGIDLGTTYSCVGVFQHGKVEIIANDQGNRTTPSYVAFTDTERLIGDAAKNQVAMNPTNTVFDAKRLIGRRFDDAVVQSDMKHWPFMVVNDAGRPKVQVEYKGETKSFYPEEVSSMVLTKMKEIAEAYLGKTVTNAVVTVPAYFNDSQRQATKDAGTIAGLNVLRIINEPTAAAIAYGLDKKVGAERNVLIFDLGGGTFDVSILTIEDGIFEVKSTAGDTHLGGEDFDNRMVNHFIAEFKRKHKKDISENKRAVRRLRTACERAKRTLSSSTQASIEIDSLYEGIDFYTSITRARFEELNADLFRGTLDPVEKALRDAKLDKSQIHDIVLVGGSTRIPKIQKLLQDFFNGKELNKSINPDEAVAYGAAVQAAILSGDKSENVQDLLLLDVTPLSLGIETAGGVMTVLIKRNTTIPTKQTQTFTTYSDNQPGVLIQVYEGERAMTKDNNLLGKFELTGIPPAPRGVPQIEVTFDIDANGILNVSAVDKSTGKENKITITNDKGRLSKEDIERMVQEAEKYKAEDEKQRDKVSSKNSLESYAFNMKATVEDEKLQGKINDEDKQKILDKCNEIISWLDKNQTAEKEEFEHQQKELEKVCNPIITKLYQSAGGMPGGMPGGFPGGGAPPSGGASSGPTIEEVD"}, "[8]": {"biological_target": "Hemoglobin subunit beta-1 (UniProt P02088)"}, "Histone H2B type 1-H": {"biological_target": "Histone H2B type 1-H (UniProt Q93079)"}, "[9]": {"biological_target": "Hyaluronan and proteoglycan link protein 1 (UniProt Q9QUP5)"}, "[10]": {"biological_target": "Insulin-like growth factor 1 receptor (UniProt Q60751)"}, "Intersectin-1": {"biological_target": "Intersectin-1 (UniProt Q9Z0R4)"}, "[11]": {"biological_target": "Kinesin heavy chain isoform 5C (UniProt P28738)", "sequence (P28738 whole entry, canonical isoform)": "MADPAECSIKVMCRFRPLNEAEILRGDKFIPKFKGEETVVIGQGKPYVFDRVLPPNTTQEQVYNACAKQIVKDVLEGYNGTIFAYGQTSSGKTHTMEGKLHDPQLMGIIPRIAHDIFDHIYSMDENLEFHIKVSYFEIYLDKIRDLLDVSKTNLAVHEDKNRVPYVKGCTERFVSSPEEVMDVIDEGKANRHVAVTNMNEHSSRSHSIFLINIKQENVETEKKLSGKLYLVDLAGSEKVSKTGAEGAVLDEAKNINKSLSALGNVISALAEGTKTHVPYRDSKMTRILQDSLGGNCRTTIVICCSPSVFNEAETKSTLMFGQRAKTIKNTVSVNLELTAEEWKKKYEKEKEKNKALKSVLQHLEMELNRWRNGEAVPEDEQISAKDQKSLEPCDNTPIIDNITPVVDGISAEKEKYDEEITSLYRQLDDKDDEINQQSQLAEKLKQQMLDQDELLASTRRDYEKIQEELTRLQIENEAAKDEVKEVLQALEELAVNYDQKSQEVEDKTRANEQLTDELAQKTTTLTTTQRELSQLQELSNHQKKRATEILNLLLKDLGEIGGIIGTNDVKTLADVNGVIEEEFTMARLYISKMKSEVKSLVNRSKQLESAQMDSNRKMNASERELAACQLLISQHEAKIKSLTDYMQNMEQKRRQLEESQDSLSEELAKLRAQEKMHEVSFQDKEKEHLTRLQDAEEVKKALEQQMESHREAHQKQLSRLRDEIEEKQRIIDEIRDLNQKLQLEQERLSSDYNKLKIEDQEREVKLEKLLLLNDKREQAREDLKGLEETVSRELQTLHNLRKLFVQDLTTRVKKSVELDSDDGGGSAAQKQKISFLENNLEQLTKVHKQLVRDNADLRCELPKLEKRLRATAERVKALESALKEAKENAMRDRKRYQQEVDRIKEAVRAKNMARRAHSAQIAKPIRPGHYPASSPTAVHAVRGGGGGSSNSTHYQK"}, "Kinesin light chain 2": {"biological_target": "Kinesin light chain 2 (UniProt O88448)", "sequence (O88448 whole entry)": "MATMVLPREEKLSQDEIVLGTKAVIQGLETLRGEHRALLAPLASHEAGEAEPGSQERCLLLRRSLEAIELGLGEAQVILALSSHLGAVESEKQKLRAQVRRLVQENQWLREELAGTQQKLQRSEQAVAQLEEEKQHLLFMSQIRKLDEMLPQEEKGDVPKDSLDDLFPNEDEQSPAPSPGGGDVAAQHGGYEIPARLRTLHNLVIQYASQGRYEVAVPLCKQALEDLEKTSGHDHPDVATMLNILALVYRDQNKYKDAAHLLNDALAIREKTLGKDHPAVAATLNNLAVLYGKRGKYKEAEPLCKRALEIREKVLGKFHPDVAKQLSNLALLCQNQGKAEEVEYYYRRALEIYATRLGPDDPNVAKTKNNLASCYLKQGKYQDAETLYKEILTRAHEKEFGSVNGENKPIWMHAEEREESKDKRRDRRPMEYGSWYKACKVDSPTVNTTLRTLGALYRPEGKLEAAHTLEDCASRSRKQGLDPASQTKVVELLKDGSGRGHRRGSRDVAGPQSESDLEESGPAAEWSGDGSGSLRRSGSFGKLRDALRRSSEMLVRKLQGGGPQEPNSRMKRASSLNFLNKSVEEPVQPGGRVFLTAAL"}, "[12]": {"biological_target": "Lanosterol 14-alpha demethylase (UniProt Q16850)", "sequence (Q16850 whole entry)": "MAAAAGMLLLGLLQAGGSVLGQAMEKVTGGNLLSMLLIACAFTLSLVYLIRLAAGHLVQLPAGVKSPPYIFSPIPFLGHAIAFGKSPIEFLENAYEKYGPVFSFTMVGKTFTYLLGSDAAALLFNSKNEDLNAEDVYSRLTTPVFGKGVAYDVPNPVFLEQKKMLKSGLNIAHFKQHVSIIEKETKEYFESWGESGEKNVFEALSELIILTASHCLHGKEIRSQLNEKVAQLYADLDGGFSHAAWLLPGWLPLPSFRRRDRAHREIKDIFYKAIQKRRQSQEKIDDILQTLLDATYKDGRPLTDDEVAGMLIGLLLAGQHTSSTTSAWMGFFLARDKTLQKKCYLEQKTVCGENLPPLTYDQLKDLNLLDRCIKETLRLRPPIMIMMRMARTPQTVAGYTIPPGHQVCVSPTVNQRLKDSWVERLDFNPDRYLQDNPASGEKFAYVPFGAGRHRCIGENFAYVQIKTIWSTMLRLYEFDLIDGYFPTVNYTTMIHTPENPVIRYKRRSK"}, "[13]": {"biological_target": "Lysocardiolipin acyltransferase 1 (UniProt Q6UWP7)"}}}
{"substance": "Alpha-enolase, P17182", "values": [{"measurement": "listed as a hit", "setting": "Gamma-enolase", "result": "yes"}]}
{"substance": "Beta-soluble NSF attachment protein, P28663", "values": [{"measurement": "listed as a hit", "setting": "[1]", "result": "yes"}]}
{"substance": "DOMON domain-containing protein FRRS1L, B1AXV0", "values": [{"measurement": "listed as a hit", "setting": "Glutamate receptor 2", "result": "yes"}]}
{"substance": "Fructose-bisphosphate aldolase A, P05064", "values": [{"measurement": "listed as a hit", "setting": "[2]", "result": "yes"}]}
{"substance": "Guanine nucleotide-binding protein G(I)/G(S)/G(T) subunit beta-2, P62879", "values": [{"measurement": "listed as a hit", "setting": "[3]", "result": "yes"}]}
{"substance": "Guanine nucleotide-binding protein G(I)/G(S)/G(O) subunit gamma-4, P50153", "values": [{"measurement": "listed as a hit", "setting": "[4]", "result": "yes"}]}
{"substance": "Guanine nucleotide-binding protein G(I)/G(S)/G(O) subunit gamma-5, P63218", "values": [{"measurement": "listed as a hit", "setting": "[5]", "result": "yes"}]}
{"substance": "Heat shock protein HSP 90-beta, P08238", "values": [{"measurement": "listed as a hit", "setting": "[6]", "result": "yes"}]}
{"substance": "Heat shock 70 kDa protein 4L, P48722", "values": [{"measurement": "listed as a hit", "setting": "[7]", "result": "yes"}]}
{"substance": "Hemoglobin subunit alpha, P01942", "values": [{"measurement": "listed as a hit", "setting": "[8]", "result": "yes"}]}
{"substance": "Programmed cell death protein 4, Q53EL6", "values": [{"measurement": "listed as a hit", "setting": "Histone H2B type 1-H", "result": "yes"}]}
{"substance": "Neurocan core protein, P55066", "values": [{"measurement": "listed as a hit", "setting": "[9]", "result": "yes"}]}
{"substance": "Insulin receptor, P15208", "values": [{"measurement": "listed as a hit", "setting": "[10]", "result": "yes"}]}
{"substance": "Epidermal growth factor receptor substrate 15-like 1, Q60902", "values": [{"measurement": "listed as a hit", "setting": "Intersectin-1", "result": "yes"}]}
{"substance": "Kinesin light chain 1, O88447", "values": [{"measurement": "listed as a hit", "setting": "[11]", "result": "yes"}, {"measurement": "listed as a hit", "setting": "Kinesin light chain 2", "result": "yes"}]}
{"substance": "Membrane-associated progesterone receptor component 1, O00264", "values": [{"measurement": "listed as a hit", "setting": "[12]", "result": "yes"}, {"measurement": "listed as a hit", "setting": "[13]", "result": "yes"}]}
